Compound activity (PubChem)
Cav32 inh: human Cav3.2 channel inhibition, primary screen; O95180; Cav3.2-expressing cells, Fluo-4 calcium fluorescence FDSS; active compounds read low; B-score at 10 µM; actives 4% (n = 100,000); AID 449739;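 active = single-dose well whose peak fluorescence ratio is a statistical outlier from its plate by either plate-standardised score or position-corrected B-score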
CYP2C9 inh: blocks human cytochrome P450 2C9; inhibition, % at 5 µM; CYP2C9 Supersomes, luciferin-H conversion, luminescence; P11712; AID 777; actives 20% (n = 96,000);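 active = blocking of liver enzyme CYP2C9 beyond about 50% at 5 µM, limit read from the data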
CYP2C19 act: cytochrome P450 2C19 (human) activation | P33261 | recombinant CYP2C19, luciferin-H EGE luminescence; active compounds read high; 0 = fully inhibited enzyme, 1 = untreated enzyme | activation factor at 5 µM | 96,000 tested, under 10 active | AID 1025;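 active = activation factor of at least 2 at 5 µM in the primary screen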
CYP2C9 act: CYP2C9 (human) activation; actives 1.4% (n = 96,000); P11712; activation factor at 5 µM; recombinant CYP2C9, luciferin-H conversion, luminescence; active compounds read high; factor 1 = untreated enzyme, 0 = blocked;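 active = activation factor of 2 or more for CYP2C9 at a 5 µM dose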
CYP2C19 inhib: inhibitors of human CYP2C19. actives 21% (n = 96,000). CYP2C19 Supersomes, luciferin-H EGE luminescence, 30 min. inhibition, % at 5 µM;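 active = CYP2C19 inhibition above a set limit at 5 µM in the primary screen, cut at about 50% in these data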
Of the large screens only hits and unclear results are named; the others gave an inactive call. A selection: hits, their analogues and other compounds. The true share with any hit is near 27%.

O=C(CCc1nc2ccccc2[nH]c1=O)OCC(=O)c1cccc2ccccc12	none
O=C(CC1CCS(=O)(=O)C1)Nc1ccc[nH]c1=O (configuration not stated)	none
O=C(NNC(=O)c1cccnc1)Nc1cccc2ccccc12	none
CCC(C)c1cc(S(=O)(=O)N2CCOCC2)ccc1OC (configuration not stated)	CYP2C19 inhib 69
COc1ccc(S(=O)(=O)N(C)CC(=O)NCCC2=CCCCC2)cc1OC	CYP2C19 inhib 81.5
NC1(N)OC(CN2C(=O)c3ccccc3C2=O)CS1 (configuration not stated)	CYP2C19 inhib 52
CN(C)S(=O)(=O)c1cc(S(=O)(=O)N(C)C)c(Cl)cc1N	none
O=C(C1CCN(S(=O)(=O)c2cnc[nH]2)CC1)N1CCN(c2ncccn2)CC1	none
CCOC(=O)CSc1nnc(-c2ccco2)n1-c1ccccc1	none
Cc1ccc(CCNC(=O)C2CCCN(S(=O)(=O)c3cccc4nsnc34)C2)cc1 (configuration not stated)	none
N=C1C(c2nc(-c3ccc(F)cc3)cs2)=C(O)CN1Cc1ccc(Cl)cc1	CYP2C9 inh 53.1
O=C(NCc1ccco1)C1(S(=O)(=O)c2ccc(Cl)cc2)CC1	CYP2C19 inhib 73
C=CCc1ccccc1OCC(O)Cn1ccnc1C (configuration not stated)	CYP2C19 inhib 57.2
O=C(CC(SCCO)c1ccc2c(c1)OCO2)c1ccco1 (configuration not stated)	CYP2C9 inh 71.6, CYP2C19 inhib 97.9
CC(C)c1ccc(CNc2ccc(N3CCOCC3)cc2)cc1	CYP2C19 inhib 95
Cn1c(CN2CCOCC2)nnc1SCC(=O)NCCc1ccccc1	none
Cc1ccc(Oc2ccc(NC(=O)c3ccco3)cc2)cc1	CYP2C9 inh 59, CYP2C19 inhib 56
CCCC(C)NC(=O)c1ccc2[nH]c3c(c2c1)CC(C)CC3 (configuration not stated)	Cav32 inh -5, CYP2C9 inh 51
COc1ccc(-c2nnn(CC(=O)N(CC(=O)NC3CCCC3)c3cccc(C)c3)n2)cc1OC	none
CCCCC1CCC(C(=O)NC2CCS(=O)(=O)C2)CC1 (configuration not stated)	none (no result: CYP2C9 inh, CYP2C19 act, CYP2C9 act, CYP2C19 inhib)
Cc1ccc2cc(CCNC(=O)c3ccc4c(c3)OCO4)c(=O)[nH]c2c1C	CYP2C9 inh 59.8
Cc1ccccc1-c1nc2ccccc2c(=O)n1/N=C/c1ccccc1[N+](=O)[O-]	none
CC1Cc2nc(SCC(=O)NCc3ccco3)n(Cc3ccccc3)c(=O)c2S1 (configuration not stated)	none
CCCSc1nc(N2CCOCC2)c2c(c1C#N)CC(C)(C)SC2	CYP2C9 inh 66
CCC(=O)c1cccc2c1N=CC1=C(CC(C)(C)CC1=O)N2	CYP2C9 inh 55
COC(=O)CC(N)c1ccc(OC)c2ccccc12 (configuration not stated)	none
O=C1/C(=C\c2ccc3c(c2)OCO3)CCC/C1=C/c1ccc2c(c1)OCO2	none (no result: Cav32 inh)
CC1/C(=N/O)CC(c2ccccc2)NC1c1ccccc1 (configuration not stated)	CYP2C9 inh 51, CYP2C19 inhib 70
CCOc1ccc2nc(SCC(=O)Nc3ncccn3)[nH]c2c1	none (no result: Cav32 inh)
COc1ccc(C2C(C#N)=C(N)Oc3cc4c(cc32)OCO4)cc1 (configuration not stated)	Cav32 inh -4, CYP2C9 inh 87, CYP2C19 inhib 87
Cc1noc(/C=C/N(C)C)c1S(=O)(=O)NC1CCCCC1	none
CCCn1c(=O)c(C(=O)Nc2c(C)n(C)n(-c3ccccc3)c2=O)c(O)c2ccccc21	none (no result: Cav32 inh)
CN(C)S(=O)(=O)N1CCN(c2ccc(Cl)cc2)CC1	CYP2C19 inhib 62.9
C[C@@H]1C=C(C(=O)NCc2nc3ccccc3[nH]2)O[C@H](OCCCCO)C1	none (no result: CYP2C9 inh, CYP2C19 act, CYP2C9 act, CYP2C19 inhib)
Cn1c(=O)c2c(n(C)c1=O)=NC1(CCCCC1)ON=2	none
CCn1nnnc1Oc1ccc(Cl)cc1	none
CCOc1cccc(CN2CCN(c3cccc(C(F)(F)F)c3)CC2)c1O	CYP2C9 inh 65, CYP2C19 inhib 93
O=c1c(C=NCCCn2ccnc2)c(-c2ccccc2)[nH]n1-c1nc2ccccc2s1	CYP2C9 inh 98, CYP2C19 inhib 92
COCCn1nnnc1C(c1ccccn1)N1CCN(c2cc(C)ccc2C)CC1 (configuration not stated)	CYP2C9 inh 70, CYP2C19 inhib 83
CCc1ccc2[nH]c(=O)c(CN(Cc3ccccc3)C(=O)Nc3ccccc3OC)cc2c1	Cav32 inh -4.34, CYP2C9 inh 90.3, CYP2C19 inhib 85.6
Cn1nc(-c2ccc(Cl)cc2)c2cc(C(=O)NCCCN3CCOCC3)sc21	CYP2C9 inh 57.7
CCSc1nc2c(cnn2-c2ccc(C)cc2)c(=O)[nH]1	none (no result: Cav32 inh)
CC(=O)Oc1cc2cccc(OC(C)=O)c(=O)c2c(OC(C)=O)c1OC(C)=O	none (no result: CYP2C9 inh, CYP2C19 act, CYP2C9 act, CYP2C19 inhib)
COc1nc(NC(C)(C)C)nc(Oc2ccc(=O)n(-c3ccccc3)n2)n1	CYP2C9 inh 56
Cc1ccc(NC(=O)c2sccc2SCc2cccc(C(F)(F)F)c2)cc1	CYP2C9 inh 74, CYP2C19 inhib 69
COc1ccc(NC(=O)CSc2nnc(Cc3cccn3C)n2-c2ccc(F)cc2)cc1OC	none
COc1ccc(S(=O)(=O)Nc2nnc(C)s2)cc1	none
CC(C)c1cc(C(N)=O)c(NC(=O)C2CCC2)s1	CYP2C9 inh 55, CYP2C19 inhib 57
O=C(OCC(F)(F)F)c1cccc(COc2ccc3ccccc3c2)c1	CYP2C9 inh 55.7, CYP2C19 inhib 52.1
COCCCn1c2nc3ccccc3nc2c2c(=O)n(Cc3ccc(Cl)cc3)cnc21	CYP2C19 inhib 96
CCOC(=O)c1ccc(N=Cc2nc(-c3ccccc3)oc2OC(C)=O)cc1	CYP2C9 inh 50.1
CC(=O)C1=C(O)C(=O)N(c2cc(C(C)(C)C)on2)C1c1ccc(Br)cc1 (configuration not stated)	Cav32 inh -5.9
CCOC(=O)c1nn(-c2ccc(F)cc2)c(C)c1C(C)=O	CYP2C19 inhib 99.1
